Data: PubChem BioAssay (NCATS)
Several values for one entry are separate records, joined by “and”; a condition that tells them apart may be missing. Equal values may be shown once. Records with an inconclusive call do not appear. Activity calls are given as the source filed them. Unless noted, the call rests on the fitted dose curve; in most records, active means well fitted inhibition curve with a large enough effect; inconclusive means small, poorly fitted or top-dose-only effect; inactive means flat fitted curve, though single readings scatter.

Assays:
[1] = target: Glucocorticoid receptor (Homo sapiens) (UniProt P04150); test: GR-GFP Redistribution (AID 450;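 active means compounds whose dose series gives a full or clear partial fitted curve of increased nuclear translocation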; further: potency means the concentration at half of the fitted maximal effect); details: U2OS GR-GFP nuclear translocation, laser cytometry, 2 h
Glucocorticoid receptor (Homo sapiens), sequence (P04150 whole entry, looked up, the tested form may be a part): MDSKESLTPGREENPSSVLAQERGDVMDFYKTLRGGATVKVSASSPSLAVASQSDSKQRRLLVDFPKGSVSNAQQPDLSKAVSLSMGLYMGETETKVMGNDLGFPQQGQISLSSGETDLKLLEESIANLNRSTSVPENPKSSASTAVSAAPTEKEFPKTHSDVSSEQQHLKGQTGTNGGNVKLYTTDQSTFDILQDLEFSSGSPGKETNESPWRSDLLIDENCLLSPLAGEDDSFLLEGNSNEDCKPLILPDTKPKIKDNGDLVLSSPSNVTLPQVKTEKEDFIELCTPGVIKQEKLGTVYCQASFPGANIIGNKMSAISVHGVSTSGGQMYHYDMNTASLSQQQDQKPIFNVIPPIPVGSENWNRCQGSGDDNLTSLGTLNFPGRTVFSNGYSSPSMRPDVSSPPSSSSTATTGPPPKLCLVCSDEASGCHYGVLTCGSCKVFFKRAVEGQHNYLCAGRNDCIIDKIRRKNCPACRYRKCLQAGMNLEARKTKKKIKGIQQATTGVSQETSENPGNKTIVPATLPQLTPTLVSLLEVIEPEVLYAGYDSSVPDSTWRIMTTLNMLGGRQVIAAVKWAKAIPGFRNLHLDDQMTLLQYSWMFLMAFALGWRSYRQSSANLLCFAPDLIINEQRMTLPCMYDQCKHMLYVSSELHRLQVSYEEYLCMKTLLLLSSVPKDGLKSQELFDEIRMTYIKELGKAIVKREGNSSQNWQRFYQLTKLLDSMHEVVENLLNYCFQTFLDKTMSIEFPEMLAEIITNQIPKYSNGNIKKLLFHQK

[2] = target: Glucocorticoid receptor (Homo sapiens) (UniProt P04150); test: GR-EFC Redistribution (AID 451; calls by dose curve; further: potency means the concentration at half of the fitted maximal effect); details: CHO-K1 GR-EFC translocation, beta-gal luminescence, 2 h
Summary of the method: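 CHO-K1 cells stably expressing nuclear-localized β-gal enzyme acceptor and GR fused C-terminally to the enzyme donor fragment; ligand-driven nuclear translocation restores β-gal by complementation. Compounds titrated up to 46 uM final, 2 h at 37 °C; luminescence read.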

[3] = target: Mitogen-activated protein kinase 10 (Mus musculus) (UniProt Q61831); test: JNK3 AlphaScreen Assay (AID 530; active means well fitted curve in either direction with a large enough effect, not every such curve was filed as active;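 further: kinase came from lysate of stimulated human HepG2 cells; signal reports phosphorylation of biotinylated GST-cJun 1-79 at Ser73 with 10 µM ATP; on the % scale 0 is the no-effect control and ±100 the full control effect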); details: JNK3 lysate, c-Jun phosphorylation; series mostly up to 57.1 µM
Summary of the method: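 JNK3 came from HepG2 lysates pre-activated with IL-1beta and TNF-alpha and phosphorylated biotinylated GST-cJun (1-79) at 10 uM ATP, pH 7.6, room temperature. Compounds were titrated. AlphaScreen signal used anti-phospho-cJun (Ser73) antibody.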

[4] = qHTS Assay for Lipid Storage Modulators (AID 1519; calls by dose curve; on activity change, negative = inhibition: on the % scale 0 is the no-effect control and ±100 the full control effect); details: Drosophila S3 cells, BODIPY lipid droplet/cell ratio, laser cytometry, cells loaded with oleic acid
Summary of the method: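 Cells seeded at 5,000 per well were treated with compounds over a concentration series and loaded with oleic acid (400 uM, as added). Lipid droplet fluorescence (488 nm excitation, 500-530 nm channel) was read by laser-scanning cytometry and normalized to 20 uM Triacsin C.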

[5] = target: DNA dC->dU-editing enzyme APOBEC-3G (Homo sapiens) (UniProt Q9HC16); test: qHTS for inhibitors of Vif-A3G interactions: Validation (AID 588379); details: Vif-A3G protein interaction assay; series mostly up to 46.1 µM; further: 0% is about no effect
DNA dC->dU-editing enzyme APOBEC-3G (Homo sapiens), sequence (Q9HC16 whole entry, looked up): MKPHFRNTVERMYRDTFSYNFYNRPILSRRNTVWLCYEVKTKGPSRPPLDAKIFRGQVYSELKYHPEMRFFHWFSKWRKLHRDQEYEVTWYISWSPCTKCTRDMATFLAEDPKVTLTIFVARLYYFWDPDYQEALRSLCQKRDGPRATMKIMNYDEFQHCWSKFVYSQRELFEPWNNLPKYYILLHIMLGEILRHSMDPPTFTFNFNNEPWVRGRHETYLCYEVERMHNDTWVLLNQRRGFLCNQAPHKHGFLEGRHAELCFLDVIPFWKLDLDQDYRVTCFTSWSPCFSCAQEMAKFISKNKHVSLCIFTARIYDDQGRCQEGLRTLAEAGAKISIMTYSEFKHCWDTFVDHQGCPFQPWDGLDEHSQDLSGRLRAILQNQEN
Summary of the method: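 HeLa cells stably expressing Vif and A3G-eYFP, 700 cells/well, incubated overnight at 37 deg C, then exposed to compound overnight at 37 deg C. Inhibition of Vif-mediated degradation read as increased yellow fluorescence (Ex 488/Em 500-530) by laser-scanning cytometry.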

[6] = test system: Zika virus NS2B-NS3 protease; test: Primary screen GU AMC qHTS for Zika virus inhibitors (AID 1347154); details: Zika NS2B-NS3 unlinked protease, AMC fluorogenic substrate; series mostly up to 54.1 µM;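 further: 0% = no-inhibitor control and -100% = no-enzyme control; nearly all actives have a fitted effect of over 70% in size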
Summary of the method: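 Unlinked Zika NS2B hydrophilic domain/NS3 protease domain noncovalent complex (25 nM final) in 10 mM Tris-HCl pH 8.0, 0.01% Tween 20, with AMC peptide substrate. Fluorescence (ex 340, em 450 nm) change over 15 min, room temperature; percent inhibition fitted to 4-parameter Hill equation.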

[7] = target: Ubiquitin carboxyl-terminal hydrolase 1 (Homo sapiens) (UniProt O94782); test: Inhibitors of USP1/UAF1: Pilot qHTS (AID 504865); details: purified USP1/UAF1, Ub-rhodamine cleavage fluorescence; series mostly up to 114 µM;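 further: rhodamine fluorescence freed from ubiquitin-rhodamine substrate followed over time; top concentration of the series differs between compounds; on the % scale 0 is the no-effect control and ±100 the full control effect; nearly all actives have a fitted effect of over 35% in size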
Ubiquitin carboxyl-terminal hydrolase 1 (Homo sapiens), sequence (O94782 whole entry, looked up): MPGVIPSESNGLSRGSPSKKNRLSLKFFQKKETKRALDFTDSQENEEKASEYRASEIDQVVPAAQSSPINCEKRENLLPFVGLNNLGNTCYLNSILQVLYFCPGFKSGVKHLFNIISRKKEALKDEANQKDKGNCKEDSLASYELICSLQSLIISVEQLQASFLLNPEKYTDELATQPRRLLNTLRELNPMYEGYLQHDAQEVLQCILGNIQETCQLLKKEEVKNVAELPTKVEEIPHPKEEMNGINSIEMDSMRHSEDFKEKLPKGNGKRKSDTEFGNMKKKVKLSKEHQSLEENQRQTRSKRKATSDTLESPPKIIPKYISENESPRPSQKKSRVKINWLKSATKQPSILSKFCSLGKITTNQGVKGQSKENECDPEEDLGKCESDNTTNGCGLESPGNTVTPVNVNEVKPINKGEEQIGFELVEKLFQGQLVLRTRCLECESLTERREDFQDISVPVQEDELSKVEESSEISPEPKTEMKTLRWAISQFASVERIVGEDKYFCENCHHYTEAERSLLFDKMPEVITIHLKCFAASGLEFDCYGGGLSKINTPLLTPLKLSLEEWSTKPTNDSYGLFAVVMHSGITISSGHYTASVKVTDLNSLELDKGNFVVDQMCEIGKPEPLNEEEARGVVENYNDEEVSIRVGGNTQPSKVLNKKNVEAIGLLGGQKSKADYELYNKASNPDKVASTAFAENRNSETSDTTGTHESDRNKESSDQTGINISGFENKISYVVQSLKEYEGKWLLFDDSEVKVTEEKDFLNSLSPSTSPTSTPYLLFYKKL
Summary of the method: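 In 50mM HEPES pH 7.8 containing 0.5mM EDTA, 1mM TCEP, 0.1 mg/ml BSA and 0.01% Tween-20, 1nM USP1/UAF1 is exposed to compound for 15 min, then Ub-Rho (150nM final) is added and fluorescence is read over time.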

[8] = measured here: cell count channel max response
[9] = measured here: lipid channel max response

SMILES | Potency [1] | Potency [2] | outcome [3] | activity change, negative = inhibition ([4]; at 57.5 µM (top of the series)) | max response [4, 8] | max response [4, 9] | Potency [5] | Potency [6] | Potency [7] | activity change, negative = inhibition ([4]; at 25.7 µM (top of the series))
CN1C(=O)CCS(=O)(=O)[C@H]1c1ccc(Cl)cc1 | > 46 µM (inactive) | > 46 µM (inactive) | inactive | -2.49% (inactive) | -1.62% | 2.79% | inactive | inactive | – | –
Cc1nc(N)sc1CCN | > 46 µM (inactive) | > 46 µM (inactive) | inactive | 3.05% (inactive) | -8.41% | -2.18% | inactive | inactive | inactive | –
C(=C/c1ccccc1)/CN1CCN(CCOC(c2ccccc2)c2ccccc2)CC1 | > 46 µM (inactive) | > 46 µM (inactive) | inactive | – | – | – | inactive | inactive | – | –
Oc1ccc2c3c1O[C@H]1c4oc5ccccc5c4C[C@]4(O)[C@H](C2)N(CC2CC2)CC[C@@]314 | > 46 µM (inactive) | > 46 µM (inactive) | inactive | – | – | – | inactive | inactive | – | –
N[C@H](C(=O)O)c1cc(=O)[nH]o1 | > 46 µM (inactive) | > 46 µM (inactive) | inactive | 3.47% (inactive) | -3.07% | -3.59% | inactive | inactive | – | –
CN1C(=O)COc2c(C(=O)N[C@@H]3CN4CCC3CC4)cc(Cl)cc21 | – | – | inactive | 3.71% (inactive) | 5.55% | 11.3% | inactive | inactive | inactive | –
CCCCC[C@H]1C(=O)O[C@H](C)[C@H](NC(=O)c2cccc(NC=O)c2O)C(=O)O[C@@H](C)[C@@H]1OC(=O)CC(C)C | – | – | – | – | – | – | – | inactive | – | –
C=CCN1CC[C@]23c4c5ccc(O)c4O[C@@H]2C(=O)CC[C@]3(O)[C@H]1C5 | – | – | inactive | 5.83% (inactive) | 1.84% and 18.9% | 3.55% and 28.2% | inactive | inactive | inactive | -1.11% (inactive)
N#CC(C#N)=NNc1ccc(OC(F)(F)F)cc1 | – | – | – | – | – | – | – | inactive | – | –
NC(N)=Nc1ccc2[nH]c3c(c2c1)C[C@]1(O)[C@@H]2Cc4ccc(O)c5c4[C@]1(CCN2CC1CC1)[C@@H]3O5 | > 46 µM (inactive) | > 46 µM (inactive) | inactive | – | – | – | inactive | inactive | inactive | –
NC[C@H](CC(=O)O)c1ccc(Cl)cc1 | > 46 µM (inactive) | > 46 µM (inactive) | inactive | 2.02% (inactive) | 12.8% | 19.1% | inactive | inactive | – | –
Oc1ccc2c3c1O[C@H]1c4[nH]c5ccccc5c4C[C@]4(O)[C@H](C2)N(CC2CC2)CC[C@@]314 | > 46 µM (inactive) | > 46 µM (inactive) | inactive | – | – | – | inactive | inactive | – | –
CCOC(=O)c1ncn2c1CN(C)C(=O)c1cc(N=[N+]=[N-])ccc1-2 | – | – | – | – | – | – | – | inactive | – | –
C=C(C)[C@H]1C2C(=O)O[C@H]1[C@H]1OC(=O)[C@@]34O[C@@H]3C[C@]2(O)[C@@]14C | – | – | – | 2.82% (inactive) | 7.99% | 11% | inactive | inactive | inactive | –
Cc1ccc2cc3c(ccc4ccccc43)c3c2c1CC3 | – | – | – | – | – | – | – | inactive | – | –
CCCN1C[C@H](C)N([C@H](c2ccc(C(=O)N(CC)CC)cc2)c2cccc(OC)c2)C[C@H]1C | > 46 µM (inactive) | > 46 µM (inactive) | inactive | 9.16% (inactive) | 26.5% | 30.1% | inactive | inactive | inactive | –
Cc1ncc(C[n+]2csc(CCO)c2C)c(=O)[nH]1 | – | – | – | – | – | – | – | inactive | – | –
O[C@H]1[C@H](O)[C@@H](O)CN2CC[C@H](O)[C@H]12 | – | – | – | – | – | – | – | inactive | – | –
CCNC(=O)[C@@H]1O[C@@H](n2cnc3c(N)ncnc32)[C@H](O)[C@H]1O | > 46 µM (inactive) | > 46 µM (inactive) | – | 0.939% (inactive) | -12.5% | -10.6% | inactive | inactive | inactive | –
CN1[C@@H]2CC[C@H]1CC(OC(=O)N1Cc3ccccc3NC1=O)C2 (some centres undefined) | – | – | – | – | – | – | – | inactive | – | –
CC(C)(c1ccc(OC[C@@H]2CO2)cc1)c1ccc(OC[C@H]2CO2)cc1 | > 46 µM (inactive) | > 46 µM (inactive) | – | 4.02% (inactive) | 20.1% | 20.3% | inactive | inactive | – | –
C#CCN1C(C)=C(C(=O)CCO)[C@@H](c2cccc(-n3oo3)c2)C(C(=O)OC)=C1C | > 46 µM (inactive) | > 46 µM (inactive) | inactive | – | – | – | inactive | inactive | – | –
C=C(C)[C@H]1CN[C@H](C(=O)O)[C@@H]1CC(=O)O | > 46 µM (inactive) | > 46 µM (inactive) | inactive | 2.85% (inactive) | -5.55% | -4.1% | inactive | inactive | inactive | –
C=CCN1C[C@H](C)N([C@@H](c2ccccc2)c2ccc(C(=O)N(CC)CC)cc2)C[C@H]1C | > 46 µM (inactive) | > 46 µM (inactive) | inactive | 7.78% (inactive) | 14.7% | 20% | inactive | inactive | inactive | –
